# According to PubChem BioAssay AID1063 (University of Pittsburgh Molecular Library Screening Center, 2008):
# The campaign covered roughly 200,000 compounds. About 18,000 (9%) were called active. The full list was thinned out, with actives kept by preference. Unmarked numbers belong to inactive results. No stated cut-off is given here; in the data, active means inhibition above about 50%; inactive means the rest. Where a SMILES comes first, the peptide text is derived from it. [ ]: non-standard residue; d: D form. ξ: configuration not given here. ξM = CSCCC(N)C(=O)O
# Experiment: antileishmanial activity against promastigotes – primary screen (AID 1063);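 further: promastigotes grown with compound for 44 hours at 28 °C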
# Conditions: Leishmania major promastigotes, resazurin fluorescence viability; at 10 µM; active compounds read high
row,Compound,inhibition
1,O=C(NCCCn1ccnc1)c1cc(-c2ccccc2)on1,2.53%
2,COc1ccc(-c2nn(-c3ccccc3)cc2/C=N/Nc2ccccn2)cc1OC,27.8%
3,CCOc1cc(NC(=O)CCl)c(OCC)cc1NC(C)=O,5.77%
4,CCOC(=O)C1CCN(C(=O)C2(NC(=O)Nc3cccc(F)c3)CCCCC2)CC1,-15.2%
5,Cc1ccnc(NC(=O)c2ccc(Cl)c([N+](=O)[O-])c2)c1,28.8%
6,O=C(/C=C/c1ccccc1[N+](=O)[O-])NCC1CCCO1 (stereo not given),64.4% (active)
7,CCOC(=O)c1csc(NC(=O)c2ccc(S(=O)(=O)N3CCCC3)cc2)n1,0.83%
8,Cc1nnc(SCC(=O)N2CCc3ccccc3C2)s1,-1.97%
9,COCCN(C(=O)C(C)C)c1nnc(-c2ccc(C(C)(C)C)cc2)s1,8.79%
10,CCCC1CCC(=NNC(=S)NCCc2ccccc2)CC1 (stereo not given),-9.55%
11,O=C(O)C1C2CC2CN1C(=O)c1ccc(Cl)cc1Cl (stereo not given),-2.09%
12,CC(C)CC(=O)NC(=S)Nc1ccc(F)cc1F,-0.93%
13,CCCCN(C(=O)c1ccc(OC(F)(F)F)cc1)c1c(N)n(CCC)c(=O)[nH]c1=O,-4.12%
14,CN(CCC1CCOCC1)Cc1cn[nH]c1-c1ccc(-c2ccccc2)cc1,66.8% (active)
15,CCN(CC)c1ccc(/C=N/Nc2nc(C)cc(C)n2)c(O)c1,99.8% (active)
16,O=C(O)c1ccn(COc2ccc(Br)cc2)n1,-6.55%
17,Cc1cc([N+](=O)[O-])ccc1NC(=O)c1ccc(NC(=O)C(C)C)cc1,-5.33%
18,O=C(CN(CC1CCCO1)C(=O)CNS(=O)(=O)c1ccc(F)cc1)NCc1ccco1 (stereo not given),-10%
19,S=C(Cc1ccc(Cl)cc1)N1CCOCC1,1.84%
20,O=[N+]([O-])c1ccccc1NCc1ccccc1Cl,12.2%
21,CCc1ccc(-n2c(SCc3cc(=O)n4cc(Br)ccc4n3)nc3[nH]ncc3c2=O)cc1,56.9% (active)
22,CNC(=S)Nc1ccc([N+](=O)[O-])cc1,6.53%
23,CCc1nc2ccccc2c(C(=O)NCc2ccc(OC)cc2)c1C,-2.62%
24,C/C(=N\NC(=O)Cc1ccc(F)cc1)c1ccc(F)cc1,-7.37%

row,Compound,inhibition
1,Cc1ccccc1C(OCCN(C)C)C1CCCCC1 (stereo not given),18.1%
2,COc1ccc(C(=O)CSc2nnc(NC(=O)C3CC(=O)N(c4cccc(OC)c4)C3)s2)cc1 (stereo not given),56.9% (active)
3,O=C(CSc1ccc(-c2ccco2)nn1)NCc1ccc2c(c1)OCO2,14%
4,c1cncc(-c2nnc3n2C2(CCCCC2)Cc2ccccc2-3)c1,-0.67%
5,C/C(=N/OC(=O)c1c(-c2c(F)cccc2Cl)noc1C)c1cnccn1,0.04%
6,COc1cccc(NC(=O)C(Sc2nnnn2C)c2ccccc2)c1 (stereo not given),10.5%
7,CCOc1ccc(/C=N/Nc2nncc(-c3ccccc3)n2)cc1OC,-2.97%
8,CC(=O)c1ccc(NC(=O)Nc2ccc([N+](=O)[O-])cc2C)cc1,-1.56%
9,Cc1ccc(Nc2cc(C)nc3c(C)ccc([N+](=O)[O-])c23)cc1,87.2% (active)
10,Cn1c(CCC(=O)OCC(=O)NCc2ccccc2Cl)nc(=O)c2ccccc21,-0.71%
11,Cc1ccc(Oc2cc(NC(=O)CCCn3nc(C)c([N+](=O)[O-])c3C)cc([N+](=O)[O-])c2)cc1,98.4% (active)
12,O=C(CC1C(=O)NCCN1Cc1ccc(-c2ccccc2)cc1)NCc1ccncc1 (stereo not given),-2.72%
13,CCc1nnc(NC(=O)CCC(=O)O)s1,-2.47%
14,CCC(C)C(=O)Nc1cc([N+](=O)[O-])ccc1Cl (stereo not given),72.6% (active)
15,Cc1ccc(S(=O)(=O)NCCC(c2ccccc2)c2ccccc2)cc1C(=O)O,-13.6%
16,COC(=O)C1=C(Nc2ccc(C)cc2)C=C(C)C(C(=O)OC)C1c1ccc(F)cc1 (stereo not given),52.4% (active)
17,O=C(c1ccc(-c2ccccc2)cc1)C1CCCN(C(=O)c2cncs2)C1 (stereo not given),58.5% (active)
18,Cc1ccnc(N2CCCC(C(=O)Nc3cc(F)ccc3C)C2)n1 (stereo not given),-1.61%
19,COc1cccc(NC(=O)CN2CCN(c3nc(-c4cccc(OC)c4)cs3)CC2)c1,9.93%
20,Cc1cc(-c2csc(N)n2)c(C)n1Cc1ccccc1,7.08%
21,COc1ccc(CC(=O)NCc2nnc(SCC(=O)Nc3nccs3)n2C)cc1,-3.12%
22,O=C(CCc1n[nH]c(=O)[nH]c1=O)N/N=C/c1ccc(Br)o1,0.7%
23,COc1ccc(NC(=O)CCNS(=O)(=O)c2ccc3c(c2)c(=O)n(C)c(=O)n3C)cc1OC,-8.95%
24,O=C(/C=C/c1ccc(Cl)cc1)Nc1ccc(S(=O)(=O)Nc2ncccn2)cc1,63.3% (active)

row,Compound,inhibition
1,C/C(N)=C(/C#N)C(=O)COC(=O)c1cc(-c2cccc(Br)c2)nc2ccccc12,59.9% (active)
2,COc1ccc(C2CC(c3ccccc3)=NN2C(=O)CSc2nccc(=O)[nH]2)cc1 (stereo not given),-0.2%
3,COc1ccc(NC(=S)NCCN2CCC(C)CC2)cc1,23.9%
4,Cc1ccc(NC(=O)c2oc(=O)c3ccccc3c2-c2ccccc2)c(C)c1,55.8% (active)
5,CN1C(=O)C(CC(=O)Nc2ccccc2)S/C1=N/c1nccs1 (stereo not given),-4.38%
6,C=CCn1cc(-c2cccc(C(F)(F)F)c2)cc(C#N)c1=O,10.4%
7,Cn1nnnc1SCC(=O)NNC(=O)c1ccc(Br)cc1,-7.24%
8,COc1ccc(-c2csc3ncnc(Oc4ccc5c(C)cc(=O)oc5c4)c23)cc1,16.6%
9,O=C1CCC/C(=N\NC(=O)NC2CCCCC2)C1,-1.59%
10,C/C(=C\C(=O)c1cccnc1)Nc1ccc(C)c(C)c1,20.1%
11,O=C(NCC1CCCCC1)c1cc(S(=O)(=O)N2CCCCC2)ccc1N1CCOCC1,7.99%
12,CCOC(=O)C1(CCOc2ccccc2)CCN(C(=O)c2cncs2)CC1,6.07%
13,c1ccc(CN2CCC(N=C3NN=C(c4ccc5c(c4)OCCO5)CS3)CC2)cc1,75.9% (active)
14,COC(=O)CNC(=O)C(CCSC)NC(C)=O (stereo not given) (Ac-[ξM]-Gly-OMe),-3.76%
15,Cc1cc(/C=C(/C#N)C(=O)Nc2ccc(Cl)cc2)c(C)n1-c1cccnc1,56.9% (active)
16,CC(=O)Nc1ccc(/C(C)=N/NC(=O)CN(c2ccccc2Br)S(C)(=O)=O)cc1,50.5% (active)
17,O=C(c1cc2c(s1)CCC2)N1CCN(c2ccccc2)CC1,93.8% (active)
18,C1CC1Cc1noc(CN2CCN(CC3CC3)CC2)n1,15.8%
19,COc1ccc(N=C2SC(C(=O)Nc3ccc(F)cc3)CC(=O)N2C)cc1 (stereo not given),20.6%
20,CCCC(=O)NC(=S)Nc1ccc(CN2CCOCC2)cc1,5.07%
21,COc1ccccc1OCC(=O)OCn1c(SC)nnc(C)c1=O,58% (active)
22,CCN(C(=O)COC(=O)c1ccc(COc2ccc3c(C)cc(=O)oc3c2)cc1)C1CCS(=O)(=O)C1 (stereo not given),-10.4%
23,CC(=O)/C(=N\Nc1ccc(Cl)cc1Cl)Sc1cccc2cccnc12,96.8% (active)
24,CCCOc1ccc(N/C=C/C(=O)C(C)(C)C)cc1,-5.85%

row,Compound,inhibition
1,CC(C)(C)NC(=O)NC(=O)CN1CCC(Cc2ccccc2)CC1,-1.19%
2,Cn1c(N)c(C(=O)COC(=O)c2ccccc2NCc2ccco2)c(=O)n(C)c1=O,-3.53%
3,CN1CCN(CCCCOc2ccccc2-c2ccccc2)CC1,44.5%
4,CC(=O)NCCc1nc2cc(NC(=O)c3ccccc3)ccc2n1C,-4.08%
5,CC(C)C(=O)Nc1cccc(NC(=O)c2ccc([N+](=O)[O-])cc2Cl)c1,6.59%
6,O=C(Nc1ccc2c(c1)OCCO2)c1ccc(Cl)c(S(=O)(=O)N2CCCCC2)c1,-0.95%
7,CC(Oc1ccc(Br)cc1Br)C(=O)NC1CCCC1 (stereo not given),-1.48%
8,CCN(CC)S(=O)(=O)c1ccc(NC(=O)c2cccnc2Cl)c(NC(=O)c2cccnc2Cl)c1,-1.01%
9,Cc1[nH][nH]c(=O)c1C(c1ccc2c(c1)OCO2)c1c(C)[nH][nH]c1=O,25.9%
10,CCCNC(=O)c1ccccc1NC(=O)CSCc1ccc(OC)cc1,9.43%
11,O=c1[nH]oc(O)c1-c1ncc(C(F)(F)F)cc1Cl,-7.85%
12,CCN(CC)S(=O)(=O)c1ccc(Cl)c(C(=O)NC(C)C(c2cccs2)N2CCCC2)c1 (stereo not given),10.7%
13,CN1CCN(C(=O)C2=C[C@H](c3ccc4c(c3)OCO4)C[C@H](OCc3ccc(CO)cc3)O2)CC1,5.67%
14,COc1ccc(CC2(CO)CCN(Cc3cnn(C)c3)CC2)cc1,91.4% (active)
15,Cc1ccccc1-c1n[nH]c(=S)n1/N=C/c1ccc(-c2ccccc2Br)o1,23%
16,Cc1cc(=O)oc(C)c1C(=O)NCCN(C)Cc1ccccc1,9.38%
17,Cc1[nH]nc(SCC(=O)NCC(C)C)c1[N+](=O)[O-],-6.19%
18,N#C/C(C(=O)N1CCOCC1)=C1/SC(Cc2ccc(F)cc2)C(=O)N1c1ccccc1 (stereo not given),-0.55%
19,Cc1ccc(NC(=O)c2ccc(S(=O)(=O)NCC3CCCO3)cc2)cc1C (stereo not given),12.2%
20,COc1ccc(/C=C/C(=O)Nc2cccnc2)cc1OC,-4.52%
21,CCOc1ccc(N2C(=O)CN(c3cccc4ccccc34)C2=S)cc1,-2.38%
22,COCCN(Cc1nc(-c2ccc(C(F)(F)F)cc2)no1)C(C)C,0.28%
23,Cc1ccc(-c2noc(CN3CCN(Cc4ccccc4)CC3)n2)cc1,52.1% (active)
